Measured values: PubChem BioAssay (NCI)
Compounds without any hit were thinned out: in the full panel of roughly 83,000, 20% have a hit.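 Step 1: grow cells in 96-well plates. Step 2: add test compound at a single concentration. Step 3: incubate 48 h. Step 4: record percent growth.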 Activity calls are given as the source filed them. The calls were made as follows: active = growth percent below 10; inactive = the rest.

What was measured:
Test in all cases: NCI-60 one-dose screen, 48 h (100 = growth as untreated, 0 = no growth, -100 = all killed)
Conditions in all cases: 10 µM unless noted
[1] = system: SK-MEL-2 melanoma
[2] = system: EKVX NSCLC
[3] = system: SN12C renal
[4] = system: UO-31 renal
[5] = system: TK-10 renal
[6] = system: ACHN renal
[7] = system: CAKI-1 renal
[8] = system: A498 renal
[9] = system: CCRF-CEM leukemia
[10] = system: MOLT-4 leukemia
[11] = system: SR leukemia
[12] = system: RPMI-8226 leukemia
[13] = system: OVCAR-8 ovarian
[14] = system: OVCAR-5 ovarian
[15] = system: OVCAR-4 ovarian
[16] = system: SK-OV-3 ovarian
[17] = system: IGROV1 ovarian
[18] = system: OVCAR-3 ovarian
[19] = system: HS 578T breast
[20] = system: NCI/ADR-RES ovarian

| SMILES | growth [1] | growth [2] | growth [3] | growth [4] | growth [5] | growth [6] | growth [7] | growth [8] | growth [9] | growth [10] | growth [11] | growth [12] | growth [13] | growth [14] | growth [15] | growth [16] | growth [17] | growth [18] | growth [19] | growth [20] |
| --- | --- | --- | --- | --- | --- | --- | --- | --- | --- | --- | --- | --- | --- | --- | --- | --- | --- | --- | --- | --- |
| CCN1C(=O)N(CC)C2C1NN=c1s/c(=C\c3ccc[nH]3)c(=O)n12 (stereo not given) | 23.4% (inactive) | 47.4% (inactive) | 39.2% (inactive) | 39.2% (inactive) | 61.6% (inactive) | 42.3% (inactive) | 27.5% (inactive) | -4.45% (active) | 4.06% (active) | 20.4% (inactive) | 16.3% (inactive) | 15.5% (inactive) | 11.2% (inactive) | 22.2% (inactive) | 50.6% (inactive) | 27.1% (inactive) | 28.8% (inactive) | -25.3% (active) | 7.95% (active) | 8.11% (active) |
| Cn1ccc(=O)nc1 | 12.7% (inactive) | 130% (inactive) | 81.5% (inactive) | 73.4% (inactive) | 94.9% (inactive) | -4.04% (active) | 73.4% (inactive) | 98.1% (inactive) | 86.7% (inactive) | 74.6% (inactive) | 68.7% (inactive) | 101% (inactive) | 78.7% (inactive) | 74.5% (inactive) | 76.1% (inactive) | 93% (inactive) | 79% (inactive) | 115% (inactive) | 132% (inactive) | 93.4% (inactive) |
| CN1CCN(c2ccc(NC(=O)c3cncnc3Nc3ccc(OCc4cccc(F)c4)c(Cl)c3)cc2)CC1 | 120% (inactive) | 98.6% (inactive) | 63.9% (inactive) | 25% (inactive) | 103% (inactive) | 89.3% (inactive) | 81.5% (inactive) | 70.8% (inactive) | 16.2% (inactive) | 6.75% (active) | 14.9% (inactive) | 70.2% (inactive) | 76.7% (inactive) | 76.3% (inactive) | 72.1% (inactive) | 103% (inactive) | 91.6% (inactive) | 81.7% (inactive) | 75% (inactive) | 75.2% (inactive) |
| CSC1=Nc2c(c(C)c(-c3ccccc3)n2CCCC(=O)O)C2=NC(=O)C[C@H](C)N12 | 107% (inactive) | 92.8% (inactive) | 122% (inactive) | 88.6% (inactive) | 118% (inactive) | 121% (inactive) | 103% (inactive) | 128% (inactive) | 98.4% (inactive) | 104% (inactive) | 114% (inactive) | 93.6% (inactive) | 110% (inactive) | 107% (inactive) | 93% (inactive) | 130% (inactive) | 97.5% (inactive) | 119% (inactive) | 98.1% (inactive) | 104% (inactive) |
| Nc1nc2c(c3ncccc13)C(c1cccc(Cl)c1)Cc1ncccc1-2 (stereo not given) | 25.3% (inactive) | 39.8% (inactive) | 36.7% (inactive) | 38% (inactive) | 55.8% (inactive) | 45.5% (inactive) | 30.2% (inactive) | -7.23% (active) | 19.7% (inactive) | 14.5% (inactive) | 8.92% (active) | 32.4% (inactive) | 23.8% (inactive) | 44.7% (inactive) | 52.4% (inactive) | 14.1% (inactive) | 50.5% (inactive) | 0.176% (active) | 31.1% (inactive) | 18.7% (inactive) |
| CN(CCCNC(=O)Cc1ccc2ccc3cccc4ccc1c2c34)CCCNc1cc(-c2ccc3ccccc3c2)nc2ccccc12 | -59.5% (active) | -44.6% (active) | -66.2% (active) | -47.4% (active) | -58.2% (active) | -66.4% (active) | -36.9% (active) | -62% (active) | -74.5% (active) | -82.9% (active) | -70.8% (active) | -47% (active) | -25.3% (active) | -88.2% (active) | -83% (active) | -85.6% (active) | -19.4% (active) | -81.5% (active) | -32% (active) | -77.7% (active) |
| N=C(N)c1ccc(-c2ccc(-c3ccccc3)s2)cc1 | 105% (inactive) | 84.6% (inactive) | 70.3% (inactive) | 83.5% (inactive) | 108% (inactive) | 68.3% (inactive) | 14.5% (inactive) | 89.1% (inactive) | 21% (inactive) | -3.58% (active) | 7.19% (active) | -4.15% (active) | 38.1% (inactive) | 61.4% (inactive) | 45.8% (inactive) | 85.2% (inactive) | 60.2% (inactive) | 53.7% (inactive) | 87.8% (inactive) | 89.2% (inactive) |
| CC(=O)/C(=C/c1ccc([N+](=O)[O-])cc1)C(=O)c1ccccc1 | 89.4% (inactive) | 101% (inactive) | 91.6% (inactive) | 69.1% (inactive) | 87.8% (inactive) | 83.8% (inactive) | 96.3% (inactive) | 112% (inactive) | 33.7% (inactive) | 21.4% (inactive) | -0.146% (active) | 8.32% (active) | 94.4% (inactive) | 112% (inactive) | 93.7% (inactive) | 101% (inactive) | 82.9% (inactive) | 96.5% (inactive) | 92.3% (inactive) | 83.7% (inactive) |
| Cc1ccc(C)c(/C=C2\CN(C(=O)OC(C)(C)C)C/C(=C\c3cc(C)ccc3C)C2=O)c1 | 82% (inactive) | 82.8% (inactive) | 31.4% (inactive) | 61.1% (inactive) | 89.1% (inactive) | 15.5% (inactive) | 45.2% (inactive) | 73% (inactive) | 4.98% (active) | 7.4% (active) | 0.122% (active) | -24.4% (active) | 12.7% (inactive) | 86.1% (inactive) | 22% (inactive) | 87.7% (inactive) | 78.1% (inactive) | 13.1% (inactive) | 43.9% (inactive) | 26.5% (inactive) |
| CC(=O)O[C@H]1C[C@@H]2C(C)(C)C(=O)CC[C@@]2(C)c2ccc(C(C)C)cc21 | 109% (inactive) | 99.3% (inactive) | 107% (inactive) | 91.8% (inactive) | 97.2% (inactive) | 107% (inactive) | 89.6% (inactive) | 100% (inactive) | 108% (inactive) | 108% (inactive) | 105% (inactive) | 108% (inactive) | 101% (inactive) | 119% (inactive) | 104% (inactive) | 109% (inactive) | 101% (inactive) | 102% (inactive) | 102% (inactive) | 108% (inactive) |
| C[C@H](CCCC(=O)NCC#CCN1CCN(C)CC1)[C@H]1CC[C@H]2[C@@H]3CC[C@@H]4CC(=O)CC[C@]4(C)[C@H]3CC[C@]12C | 103% (inactive) | 93.5% (inactive) | 86% (inactive) | 64.5% (inactive) | 99% (inactive) | 105% (inactive) | 108% (inactive) | 75.4% (inactive) | 81.2% (inactive) | 84.3% (inactive) | 48.3% (inactive) | 86.7% (inactive) | 94.6% (inactive) | 93.3% (inactive) | 98.4% (inactive) | 81.6% (inactive) | 92.2% (inactive) | 91.5% (inactive) | 81.8% (inactive) | 93.5% (inactive) |
| COc1ccc(C(O)c2cc3c(N)c(C(=O)Nc4cccc(Cl)c4C)sc3nc2C)cc1 (stereo not given) | 17% (inactive) | 35% (inactive) | 13.6% (inactive) | 17.9% (inactive) | 44.1% (inactive) | 24.7% (inactive) | 13.8% (inactive) | -24.7% (active) | 10.1% (inactive) | 15.2% (inactive) | 0.176% (active) | -2.02% (active) | 10.1% (inactive) | 35.5% (inactive) | 25.7% (inactive) | 11.6% (inactive) | 10.7% (inactive) | -11% (active) | 13.6% (inactive) | 7.99% (active) |
| C=C(C)[C@@H]1CC[C@]2(C(=O)N3CCN(C)CC3)CC[C@]3(C)[C@H](CC[C@@H]4[C@@]5(C)CC[C@H](OC(=O)c6ccccc6C(=O)O)C(C)(C)[C@@H]5CC[C@]43C)[C@@H]12 | 107% (inactive) | 98.4% (inactive) | 93.5% (inactive) | 77.7% (inactive) | 106% (inactive) | 100% (inactive) | 83.9% (inactive) | 74.9% (inactive) | 97.1% (inactive) | 88.7% (inactive) | 90.5% (inactive) | 96.7% (inactive) | 104% (inactive) | 104% (inactive) | 99.2% (inactive) | 104% (inactive) | 97.9% (inactive) | 110% (inactive) | 94.7% (inactive) | 104% (inactive) |
| C#CC#CC#CC#CC#CC#CC#CC#CCC1OC[C@H](COC(=O)O[C@@H](C(=O)O[C@H]2C[C@@]3(O)[C@@H](OC(=O)c4ccccc4)[C@@H]4[C@]5(OC(C)=O)CO[C@@H]5C[C@H](O)[C@@]4(C)C(=O)[C@H](OC(C)=O)C(=C2C)C3(C)C)[C@@H](NC(=O)c2ccccc2)c2ccccc2)O1 (stereo not given in full) | 36.2% (inactive) | 60.2% (inactive) | 31.2% (inactive) | 95.1% (inactive) | 84.9% (inactive) | 69.8% (inactive) | 59.5% (inactive) | -1.18% (active) | 15.1% (inactive) | 28.5% (inactive) | 24.6% (inactive) | 15.4% (inactive) | 31.4% (inactive) | 26% (inactive) | 57.5% (inactive) | 53.5% (inactive) | 33.2% (inactive) | 9.45% (active) | 8.95% (active) | 106% (inactive) |
